Lassa entry inh: Lassa virus entry inhibition | AID 540256 | Lassa virus pseudotype entry inhibition, cell reporter | 300,000 compounds, 1.2% hits | Potency, µM (doses to about 37.9 µM), for inactives: top-dose activity change, negative = inhibition, most hits filed as inhibitors; calls by dose curve; tested in HEK293 cells; note: potency is the fitted concentration of half-maximal effect; % is set by controls: 0 for no effect and ±100 for the full control effect; nearly all actives have a fitted effect of over 50% in size
VACV Venus inh: inhibitors of vaccinia virus (Venus reporter) | Vaccinia virus Venus reporter expression, fluorescence | Potency, µM (doses to about 36.5 µM), inactives show at the highest dose activity change, negative = inhibition, actives largely listed as inhibitors | 330,000 compounds, 0.46% hits; calls by dose curve; tested in A549 cells; note: potency is the fitted concentration of half-maximal effect; % is set by controls: 0 for no effect and ±100 for the full control effect; nearly all actives have a fitted effect of over 30% in size
Shiga inhibitor: Shiga toxin inhibition; AID 2315; Vero cells, Shiga toxin protein synthesis inhibition reporter; inhibition, % at 38.7 µM; 290,000 compounds, 9.2% hits; in the data active = inhibition mostly above about 28%, no sharp cut-off; inactive = mostly below about 43%; note: 0% is about no effect
Marburg entry inh: blocks Marburg virus binding to or entry into cells. 300,000 compounds, 1.8% hits. Marburg virus pseudotyped entry inhibition, cell reporter. Potency, µM (top dose mostly 37.8 µM), for inactives: at the highest dose activity change, negative = inhibition, actives largely listed as inhibitors. AID 540276; calls by dose curve; tested in HEK293 cells; note: potency is the fitted concentration of half-maximal effect; % is set by controls: 0 for no effect and ±100 for the full control effect
Vaccinia mCherry: vaccinia inhibition (mCherry reporter). Vaccinia virus mCherry reporter infection, fluorescence. Potency, µM (titrated, usually from 36.5 µM), for inactives: at the highest dose activity change, negative = inhibition, actives largely listed as inhibitors. 310,000 compounds, 0.63% hits; calls by dose curve; tested in A549 cells; note: potency is the fitted concentration of half-maximal effect; % is set by controls: 0 for no effect and ±100 for the full control effect; nearly all actives have a fitted effect of over 35% in size
Cycloheximide cs: affects cycloheximide protein synthesis inhibition readout, counter-screen; cell reporter, cycloheximide protein synthesis inhibition counterscreen; max response, %; 300,000 compounds, 12% hits; AID 2314; in the data active = max response mostly above about 13%, no sharp cut-off; inactive = mostly below about 14%; note: read at 38.3 µM for the half of the compounds with a filed dose; 0% is about no effect
* hit, by the source's call; i = inactive; u = inconclusive; x = no result shown; + = active, no number; [ ] = remark or other dose. This excerpt belongs to a sample that is enriched for hits.

SMILES	Lassa entry inh	VACV Venus inh	Shiga inhibitor	Marburg entry inh	Vaccinia mCherry	Cycloheximide cs
CC#C[C@]1(O)CC[C@H]2C3CCC4=CC(=O)CCC4=C3[C@@H](c3ccc(N(C)C)cc3)C[C@@]21C (stereo partly specified)	x	x	x	10µM*	x	x
Brc1ccc(-c2csc(-c3c[nH]c4ccccc34)n2)cc1	-7%	-29%	86*	u	x	34*
N/C(=N\OC(=O)c1cccc2ccccc12)c1ccc(Br)cc1	-2%	0%	22	u	3%	10
COc1ccc(C2=NN(C(=O)CCC(=O)O)C(c3ccccc3OC)C2)cc1 (stereo unspecified)	6%[46.1 µM]	-18%	2	8%[46.1 µM]	-12%	-1
Cc1ccc(C)c(NC(=O)CC(NCCCN2CCOCC2)C(=O)O)c1 (stereo unspecified)	x	x	x	-1%	x	x
Cc1nnc2n(-c3ccccc3)c(=O)c3c4c(sc3n12)C[C@H](C)CC4	x	x	x	-19%	x	x
c1ccc(Nc2nc(Nc3ccccc3)nc(N3CCNCC3)n2)cc1	-18%[46.1 µM]	-32%	-8	6.3µM*	u	-1
Cc1ccc(C(=O)NNC(=S)NC(=O)COc2ccccc2)cc1	-10%	-5%	16	u	-14%	11
CC1S/C(=N/N=C/c2ccco2)N(Cc2ccc(F)cc2)C1=O (stereo unspecified)	x	x	57*	x	x	30*
O=C(c1ccc(Cl)c([N+](=O)[O-])c1)N1CCCc2ccccc21	x	x	39*	x	x	34*
C(=N\Nc1cc(N2CCCCC2)ncn1)/c1ccco1	x	x	38*	x	x	28*
O=C1CC(c2ccccc2)CC(O)=C1C=Nc1ccc(O)cc1 (stereo unspecified)	u	u	62	u	u	18*
CCOc1ccccc1/C=C/c1onc(C)c1S(=O)(=O)N1CCC(C(=O)N2CCCCC2)CC1	u	-18%	x	x	-28%	x
CC(C)OC(=O)c1cc2c(ccn2C)n1CC(=O)N(Cc1ccccc1)c1ccccc1	3.2µM*	-18%	45	2.5µM*	u	-2
CC(C)Cc1ccc(/C=C/C(=O)N2CCCCC2)cc1	u	-6%	67*	u	i	43*
O=C(/C=C/c1ccco1)N1CCN(S(=O)(=O)c2cccs2)CC1	6%	7%	15	0%[46.1 µM]	0%	-2
O=C(N/N=C/c1ccccc1)c1[nH]c2ccc(Br)cc2c1-c1ccccc1	u	-28%	-10	u	u	0
Nn1cnnc1SCC(=O)Nc1ccc2c(c1)OCCO2	20%	-5%	14	18%	i	12*
CC(=O)Cc1nsc(Nc2ccc3c(c2)OCCO3)n1	21%	2%	96*	u	x	82*
O=C(COC(=O)CNS(=O)(=O)c1cccc(F)c1)NCCc1ccccc1	11%	-9%	x	-5%[46.1 µM]	-14%	x
COc1ccc(C(=O)Nc2cc(OC)ccc2OC)cc1	3%	-7%	24	21%	-21%[1.46 µM]	15
Cc1ccnn1CC(=O)N/N=C/c1ccc2c(c1)OCO2	-1%	-6%	37	u	-13%	18*
C=C(NC(=O)C(=C)NC(=O)c1csc(C2=NC3c4csc(n4)C4NC(=O)c5csc(n5)C(C(C)(O)C(C)O)NC(=O)C5CSC(=N5)/C(=C/C)NC(=O)C(C(C)O)NC(=O)c5csc(n5)C3(CC2)NC(=O)C(C)NC(=O)C(=C)NC(=O)C(=C)NC(=O)C(C(C)C)NC2C=Cc3c(C(C)O)cc(nc3C2O)C(=O)OC4C)n1)C(N)=O (stereo unspecified)	6.3µM*	-21%	x	4µM*	-27%	x
CC(C)c1ccc(N2C=Nc3ccc(C(C)C)cc3C2)cc1	u	u	52*	u	i	19*
COc1ccccc1Oc1ccc2c(c1)C(=O)N(c1cccc(O)c1)C2=O	u	-6%	38*	10%	-15%	28*
SMILES	Lassa entry inh	VACV Venus inh	Shiga inhibitor	Marburg entry inh	Vaccinia mCherry	Cycloheximide cs
C#CCN(C[C@@H]1[C@@H](OC(=O)NC2CCCC2)[C@@H](OC(=O)NC2CCCC2)Cn2c(=O)ccc(=O)n21)S(=O)(=O)c1ccc(C)cc1	x	7.9µM*	x	x	u	x
Cc1ccc(-c2c(C)sc(=NC(=O)c3ccco3)n2C)cc1	11%	-20%	97*	-2%	i	67*
Cc1ccsc1CNc1ncnc2ccc(-c3c(C)noc3C)cc12	x	x	57*	x	x	28
COc1ccc2c(c1)C(=NO)c1cc(OC)ccc1-2	14%	-20%	22*	-24%	u	18*
CC(C)=CC(=O)O[C@@H]1Cc2cc3ccc(=O)oc3cc2OC1(C)C	x	-18%	x	x	-13%	x
CCOc1ccc(C(=O)NCC2OCCc3ccccc32)cc1 (stereo unspecified)	0%	-8%	+	26%	-9%	25*
O=C1C=CC(=O)N1CCNc1ncc(C(F)(F)F)cc1Cl	u	-28%	-9	u	u	-2
CCOC(=O)c1cc(-c2ccccc2)n(CC(=O)Nc2ccccc2OCC)c1C	u	-4%	x	x	-8%	x

Screening results from PubChem.
